The text below walks through data of PubChem BioAssay (EPA / NIEHS).

Usually AC50 stands for the concentration at which the activity in the assay is half-maximal.

A structure can be active in one record and inactive in another. Activity calls are given as the source filed them. The calls were made as follows: active = hit-call score of the fitted dose curve at least 0.9, where 1 is the maximum; inactive = score below 0.9.

Assay [1] in a line: ATG_M_32_CIS: Attagene CIS-FACTORIAL HepG2 Assay for M32 Transcription Factor (Internal Marker) (AID 2282949).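 Also: background control marker of the multiplexed CIS panel rather than a real target.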 The following applies: HepG2 Attagene cis-factorial M32 reporter, mRNA; actives raise or lower the signal. In outline: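 Following 24 h chemical exposure of HepG2 cells transiently expressing cis-promoter reporter constructs, reporter transcript levels were determined by RT-PCR with fluorescent labelling and capillary electrophoresis, then fitted bidirectionally against DMSO.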

Assay [2] in a line: ATG_M_06_CIS: Attagene CIS-FACTORIAL HepG2 Assay for M06 Transcription Factor (Internal Marker) (AID 2282950). The following applies: HepG2 Attagene CIS-FACTORIAL M06 internal marker reporter; actives raise or lower the signal. In outline: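 Internal background marker within multiplexed cis-reporter HepG2 system. Cells transiently transfected, dosed 24 h; reporter mRNA measured by RT-PCR, HpaI digestion and capillary electrophoresis. Bidirectional fit relative to DMSO.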

In assay [3] the target is Hypoxia-inducible factor 1-alpha (Homo sapiens) (UniProt Q16665). Description: ATG_HIF1a_CIS: Attagene CIS-FACTORIAL HepG2 Assay for human Hypoxia Inducible Factor 1 (HIF1A) (AID 2282951). The following applies: HepG2 Attagene cis-factorial HIF1a reporter transcription; actives raise or lower the signal. A digest of the protocol: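 Measures endogenous transcription-factor activity through cis-regulated reporter mRNA in HepG2. Cells dosed 24 h; transcripts quantified by RT-PCR with 6-FAM-labelled products separated by capillary electrophoresis; DMSO serves as negative control.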
Sequence of Hypoxia-inducible factor 1-alpha (Homo sapiens) (Q16665 whole entry, looked up): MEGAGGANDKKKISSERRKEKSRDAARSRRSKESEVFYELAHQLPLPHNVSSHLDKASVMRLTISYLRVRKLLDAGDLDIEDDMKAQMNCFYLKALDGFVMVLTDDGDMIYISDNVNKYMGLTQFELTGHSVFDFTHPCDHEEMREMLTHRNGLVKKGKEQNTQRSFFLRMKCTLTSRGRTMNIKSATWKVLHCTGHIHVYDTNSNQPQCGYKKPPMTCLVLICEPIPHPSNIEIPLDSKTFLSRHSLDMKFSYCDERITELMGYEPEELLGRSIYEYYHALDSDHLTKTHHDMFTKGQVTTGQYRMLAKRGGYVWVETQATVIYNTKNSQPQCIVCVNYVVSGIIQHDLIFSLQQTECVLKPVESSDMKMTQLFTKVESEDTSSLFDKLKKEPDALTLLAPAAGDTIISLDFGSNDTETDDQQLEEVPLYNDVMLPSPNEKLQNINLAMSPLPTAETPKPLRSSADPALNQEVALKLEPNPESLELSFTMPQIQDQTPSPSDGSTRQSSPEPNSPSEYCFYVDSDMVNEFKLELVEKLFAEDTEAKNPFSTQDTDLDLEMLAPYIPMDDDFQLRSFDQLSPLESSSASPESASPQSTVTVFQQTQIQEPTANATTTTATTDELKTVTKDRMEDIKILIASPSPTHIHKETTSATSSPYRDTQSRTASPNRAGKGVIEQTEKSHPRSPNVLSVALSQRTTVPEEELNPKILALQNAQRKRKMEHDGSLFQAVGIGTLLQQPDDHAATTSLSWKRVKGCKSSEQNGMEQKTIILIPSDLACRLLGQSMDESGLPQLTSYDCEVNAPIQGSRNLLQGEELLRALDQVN

Assay [4] deals with Hepatocyte nuclear factor 6 (Homo sapiens) (UniProt Q9UBC0). Description: ATG_HNF6_CIS: Attagene CIS-FACTORIAL HepG2 Assay for human Hepatocyte Nuclear Factor 6 (HNF6) (AID 2282952). The following applies: HepG2 Attagene cis-factorial HNF6 reporter transcription; actives raise or lower the signal. A digest of the protocol:
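HepG2, transient MRTU transfection (cis promoters); 24 h chemical exposure; total RNA → oligo(dT) RT → PCR → 6-FAM labelling → HpaI cut → CE; bidirectional fit vs DMSO.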

Assay [5] has as its target Heat shock factor protein 1 (Homo sapiens) (UniProt Q00613). Description: ATG_HSE_CIS: Attagene CIS-FACTORIAL HepG2 Assay for human Heat Shock Transcription Factor 1 (HSE) (AID 2282953). The following applies: HepG2 HSE cis-reporter, Attagene RNA transcription; actives raise or lower the signal. In outline: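 HepG2 cells transfected with cis-promoter reporter units sensing endogenous transcription factor activity; reporter mRNA quantified 24 h post-dose by RT-PCR and capillary electrophoresis of 6-FAM-labelled products. Bidirectional fitting against DMSO.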

Assay [6] in a line: ATG_MRE_CIS: Attagene CIS-FACTORIAL HepG2 Assay for human Metal Responsive Element (MRE) (AID 2282954). The following applies: HepG2 MRE cis-reporter transcription, Attagene multiplex; actives raise or lower the signal. A digest of the protocol: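 HepG2 cells transiently transfected with multiple cis-element reporter units measure endogenous MTF1-driven transcription. After 24 h compound exposure, reporter mRNA is quantified by RT-PCR with 6-FAM labelling, HpaI digestion and capillary electrophoresis; bidirectional fits versus DMSO.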

The target of assay [7] is Paired box protein Pax-6 (Homo sapiens) (UniProt P26367). Description: ATG_Pax6_CIS: Attagene CIS-FACTORIAL HepG2 Assay for human Paired Box 6 (PAX6) (AID 2282956). Particulars: HepG2 CIS-FACTORIAL PAX6 reporter transcription, RNA readout; actives raise or lower the signal. A digest of the protocol: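 After twenty-four hours of chemical exposure, transfected HepG2 cells are harvested for RNA. Cis-promoter reporter transcripts are amplified, fluorescently labelled and sized by capillary electrophoresis, with gain and loss of signal scored against DMSO.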
Sequence of Paired box protein Pax-6 (Homo sapiens) (P26367 whole entry, looked up): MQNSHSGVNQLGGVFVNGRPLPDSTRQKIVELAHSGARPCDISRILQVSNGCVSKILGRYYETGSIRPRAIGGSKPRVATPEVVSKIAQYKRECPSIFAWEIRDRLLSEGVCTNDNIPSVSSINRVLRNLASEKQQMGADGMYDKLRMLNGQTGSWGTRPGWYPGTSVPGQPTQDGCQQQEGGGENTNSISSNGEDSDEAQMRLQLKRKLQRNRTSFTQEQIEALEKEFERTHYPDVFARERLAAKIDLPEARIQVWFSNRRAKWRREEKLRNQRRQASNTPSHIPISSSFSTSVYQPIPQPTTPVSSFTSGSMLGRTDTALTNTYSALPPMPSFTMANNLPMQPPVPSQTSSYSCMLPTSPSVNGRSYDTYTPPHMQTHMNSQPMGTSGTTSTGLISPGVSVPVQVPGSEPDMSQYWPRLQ

Assay [8] is described as follows: ATG_PXRE_CIS: Attagene CIS-FACTORIAL HepG2 Assay for human Pregnane X Receptor Element (PXRE) (AID 2282957). The following applies: HepG2 Attagene CIS-FACTORIAL PXRE reporter, mRNA; actives raise or lower the signal. A digest of the protocol:
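Transfect HepG2 with MRTUs (cis promoter elements); dose chemical, incubate 24 h; isolate RNA, RT with oligo(dT), PCR, 6-FAM label, HpaI cut, CE. Gain/loss fit vs DMSO.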

The nature of assay [9]: ATG_PPRE_CIS: Attagene CIS-FACTORIAL HepG2 Assay for human Peroxisome Proliferator-activated Response Element (PPRE) (AID 2282958). Particulars: HepG2 PPRE cis-element reporter, Attagene transcription factor profiling; actives raise or lower the signal. In outline: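 Cells are first transfected transiently with the multiplexed reporter library, then dosed for 24 h. Total RNA is reverse-transcribed, amplified, fluorescently end-labeled and HpaI-cut before capillary electrophoresis; activity is fitted bidirectionally against DMSO controls.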

The nature of assay [10]: ATG_RORE_CIS: Attagene CIS-FACTORIAL HepG2 Assay for human RAR-related Orphan Receptor Element (RORE) (AID 2282959). The following applies: HepG2 Attagene cis-factorial RORE reporter, mRNA; actives raise or lower the signal. In outline:
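Cells were HepG2 carrying transfected cis-regulated reporter constructs, dosed for 24 hours. Total RNA was reverse-transcribed and reporter cDNA amplified, fluorescently labeled and sized by capillary electrophoresis. Activity was fitted bidirectionally relative to DMSO.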

A short description of assay [11]: ATG_Sox_CIS: Attagene CIS-FACTORIAL HepG2 Assay for human SRY-box transcription factor (SOX) (AID 2282960). The following applies: HepG2 Attagene cis-factorial SOX reporter, mRNA; actives raise or lower the signal. In outline:
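Transient MRTU transfection of HepG2; 24 h compound incubation; TriZol RNA, oligo(dT) RT, PCR, 6-FAM primer extension, HpaI cut, CE. Bidirectional fit, DMSO = baseline.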

For assay [12], the target named is Transcription factor Sp1 (Homo sapiens) (UniProt P08047). Description: ATG_Sp1_CIS: Attagene CIS-FACTORIAL HepG2 Assay for human Specificity Protein 1 (Sp1) (AID 2282961). Particulars: HepG2 Sp1 cis-reporter transcription, actives raise or lower the signal. A digest of the protocol:
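Endogenous Sp1 activity was gauged in human liver HepG2 cells bearing transfected reporter units under a cis-regulating promoter. After 24 h dosing, reporter mRNA was quantified by RT-PCR with capillary electrophoresis, and activity fitted bidirectionally versus DMSO.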

Assay [13] has as its target Signal transducer and activator of transcription 3 (Homo sapiens) (UniProt P40763). In words: ATG_STAT3_CIS: Attagene CIS-FACTORIAL HepG2 Assay for human Signal Transducer and Activator of Transcription 3 (STAT3) (AID 2282963). Particulars: HepG2, Attagene cis-factorial STAT3 reporter transcription; actives raise or lower the signal. A digest of the protocol: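 HepG2 cells transiently transfected with cis-element-driven multiple reporter transcription units; after 24 h chemical exposure, reporter mRNA measured by RT-PCR, 6-FAM primer-extension labelling, HpaI digestion and capillary electrophoresis. Bidirectional fitting versus DMSO baseline.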

Assay [14] is described as follows: ATG_TA_CIS: Attagene CIS-FACTORIAL HepG2 Assay for human TA Basal Promoter (AID 2282964). Particulars: HepG2 Attagene CIS-factorial TA basal promoter reporter; actives raise or lower the signal. A digest of the protocol: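 HepG2 cells transiently transfected with multiple reporter units under cis promoter elements, reporting endogenous transcription factor activity; this endpoint tracks the TA basal promoter as background control. Reporter mRNA after 24 h dosing measured by RT-PCR/capillary electrophoresis; bidirectional fits versus DMSO.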

A short description of assay [15]: ATG_TCF_b_cat_CIS: Attagene CIS-FACTORIAL HepG2 Assay for human T-Cell-Factor with beta-catenin (TCF/b-cat) (AID 2282965). Particulars: HepG2 TCF/beta-catenin cis-reporter transcription, actives raise or lower the signal. A digest of the protocol: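 Using capillary electrophoresis as the read-out, labelled reporter cDNA fragments from transiently transfected HepG2 were sized and quantified. Exposure lasted 24 hours; activity in either direction was referenced to DMSO.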

A short description of assay [16]: ATG_TAL_CIS: Attagene CIS-FACTORIAL HepG2 Assay for human TAL Basal Promoter (AID 2282966).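 Also: background control endpoint measuring basal TAL promoter reporter mRNA not a specific factor.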 Particulars: HepG2 Attagene cis-factorial TAL promoter reporter; actives raise or lower the signal. In outline:
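Fluorescence of labelled reporter cDNA fragments, resolved by capillary electrophoresis, gave the readout. Human HepG2 liver cells carried transiently transfected cis-element reporter units and were treated for 24 hours; activity was fitted bidirectionally against DMSO.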

A short description of assay [17]: ATG_TGFb_CIS: Attagene CIS-FACTORIAL HepG2 Assay for human Transforming Growth Factor (TGF) (AID 2282967). Particulars: HepG2 Attagene CIS TGFb reporter, mRNA transcription; actives raise or lower the signal. In outline: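 HepG2 cells transiently transfected with cis-promoter-driven multiple reporter units measure endogenous TF activity; reporter mRNA quantified at 24 h by RT-PCR, FAM labeling, HpaI digestion and capillary electrophoresis. Bidirectional fit vs DMSO.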

A short description of assay [18]: ATG_VDRE_CIS: Attagene CIS-FACTORIAL HepG2 Assay for human Vitamin D Receptor Element (VDRE) (AID 2282968). The following applies: HepG2 VDRE cis-reporter transcription, actives raise or lower the signal. A digest of the protocol: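 HepG2 cells transiently transfected with cis-element reporter units, dosed 24 h; reporter mRNA measured by RT-PCR, 6-FAM labeling, HpaI digestion and capillary electrophoresis. Activity fitted bidirectionally against DMSO baseline.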

Assay [19] is described as follows: ATG_PBREM_CIS: Attagene CIS-FACTORIAL HepG2 Assay for human Phenobarbital-responsive Enhancer Module (PBREM) (AID 2282955). The following applies: HepG2 PBREM cis-reporter, Attagene multiplexed transcription; actives raise or lower the signal. In outline:
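Fluorescence of labelled reporter cDNA fragments, resolved by capillary electrophoresis, gives mRNA induction in transfected HepG2 cells treated for 24 h; DMSO serves as negative control and baseline.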

Assay [20] in a line: ATG_SREBP_CIS: Attagene CIS-FACTORIAL HepG2 Assay for human Sterol Regulatory Element Binding (SREBP) (AID 2282962). Particulars: HepG2 Attagene cis-factorial SREBP reporter, mRNA; actives raise or lower the signal. A digest of the protocol:
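Twenty-four hours after chemical dosing of transfected HepG2 cultures, reporter RNA was converted to cDNA, amplified, end-labelled with 6-FAM and resolved by capillary electrophoresis. Responses were fitted relative to DMSO.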

Sequence of Hepatocyte nuclear factor 6 (Homo sapiens) (Q9UBC0 whole entry, looked up): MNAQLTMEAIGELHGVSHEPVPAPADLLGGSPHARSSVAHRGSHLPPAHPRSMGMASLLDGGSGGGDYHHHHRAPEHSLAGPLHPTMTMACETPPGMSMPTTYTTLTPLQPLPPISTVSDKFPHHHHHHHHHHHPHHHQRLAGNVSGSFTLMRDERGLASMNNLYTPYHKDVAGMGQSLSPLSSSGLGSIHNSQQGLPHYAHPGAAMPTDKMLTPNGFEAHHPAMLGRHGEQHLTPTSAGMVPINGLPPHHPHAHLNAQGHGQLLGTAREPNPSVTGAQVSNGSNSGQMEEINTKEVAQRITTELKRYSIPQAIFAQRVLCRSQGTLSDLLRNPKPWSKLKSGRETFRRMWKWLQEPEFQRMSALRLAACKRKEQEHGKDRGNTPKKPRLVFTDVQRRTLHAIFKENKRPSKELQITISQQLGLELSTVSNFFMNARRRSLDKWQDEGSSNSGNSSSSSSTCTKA
Sequence of Transcription factor Sp1 (Homo sapiens) (P08047 whole entry, looked up): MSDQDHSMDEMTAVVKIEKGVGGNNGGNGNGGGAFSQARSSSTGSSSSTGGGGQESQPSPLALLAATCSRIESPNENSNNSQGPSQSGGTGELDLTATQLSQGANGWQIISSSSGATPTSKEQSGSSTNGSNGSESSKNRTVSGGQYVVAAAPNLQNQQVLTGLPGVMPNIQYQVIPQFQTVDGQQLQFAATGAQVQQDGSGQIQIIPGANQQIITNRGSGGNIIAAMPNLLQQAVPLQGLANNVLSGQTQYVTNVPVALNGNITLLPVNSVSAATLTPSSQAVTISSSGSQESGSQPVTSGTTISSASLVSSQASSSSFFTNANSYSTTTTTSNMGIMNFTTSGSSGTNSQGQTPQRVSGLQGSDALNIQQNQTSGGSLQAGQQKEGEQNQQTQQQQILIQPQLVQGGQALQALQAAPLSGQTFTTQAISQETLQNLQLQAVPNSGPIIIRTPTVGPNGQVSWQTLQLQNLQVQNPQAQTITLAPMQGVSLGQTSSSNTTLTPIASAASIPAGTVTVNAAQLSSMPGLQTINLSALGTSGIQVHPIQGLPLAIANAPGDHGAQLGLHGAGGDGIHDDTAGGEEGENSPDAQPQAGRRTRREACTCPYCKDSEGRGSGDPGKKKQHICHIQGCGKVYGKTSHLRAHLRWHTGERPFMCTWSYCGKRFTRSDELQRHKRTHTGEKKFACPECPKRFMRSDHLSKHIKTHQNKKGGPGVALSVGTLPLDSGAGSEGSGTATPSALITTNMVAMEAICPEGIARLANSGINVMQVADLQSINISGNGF
Sequence of Signal transducer and activator of transcription 3 (Homo sapiens) (P40763 whole entry, looked up): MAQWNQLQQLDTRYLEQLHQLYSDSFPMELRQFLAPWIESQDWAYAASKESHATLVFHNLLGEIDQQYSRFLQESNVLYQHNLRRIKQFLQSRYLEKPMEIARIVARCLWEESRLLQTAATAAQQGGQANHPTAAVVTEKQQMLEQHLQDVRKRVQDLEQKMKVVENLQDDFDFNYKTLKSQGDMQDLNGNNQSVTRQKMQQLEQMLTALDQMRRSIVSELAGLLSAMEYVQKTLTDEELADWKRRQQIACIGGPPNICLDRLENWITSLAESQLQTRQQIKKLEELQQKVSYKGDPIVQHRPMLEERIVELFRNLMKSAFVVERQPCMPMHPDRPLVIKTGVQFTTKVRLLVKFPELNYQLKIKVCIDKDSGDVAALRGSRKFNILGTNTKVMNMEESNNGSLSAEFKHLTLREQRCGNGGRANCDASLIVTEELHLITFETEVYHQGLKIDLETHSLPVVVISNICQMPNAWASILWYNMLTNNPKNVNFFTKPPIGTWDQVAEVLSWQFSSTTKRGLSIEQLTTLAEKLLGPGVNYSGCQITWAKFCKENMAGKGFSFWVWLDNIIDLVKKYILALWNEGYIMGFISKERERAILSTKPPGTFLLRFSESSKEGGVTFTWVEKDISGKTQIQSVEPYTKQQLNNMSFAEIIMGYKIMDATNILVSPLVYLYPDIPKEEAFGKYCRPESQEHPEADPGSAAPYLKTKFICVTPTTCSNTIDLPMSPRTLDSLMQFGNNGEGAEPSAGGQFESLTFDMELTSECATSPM
Sequence of Heat shock factor protein 1 (Homo sapiens) (Q00613 whole entry, looked up): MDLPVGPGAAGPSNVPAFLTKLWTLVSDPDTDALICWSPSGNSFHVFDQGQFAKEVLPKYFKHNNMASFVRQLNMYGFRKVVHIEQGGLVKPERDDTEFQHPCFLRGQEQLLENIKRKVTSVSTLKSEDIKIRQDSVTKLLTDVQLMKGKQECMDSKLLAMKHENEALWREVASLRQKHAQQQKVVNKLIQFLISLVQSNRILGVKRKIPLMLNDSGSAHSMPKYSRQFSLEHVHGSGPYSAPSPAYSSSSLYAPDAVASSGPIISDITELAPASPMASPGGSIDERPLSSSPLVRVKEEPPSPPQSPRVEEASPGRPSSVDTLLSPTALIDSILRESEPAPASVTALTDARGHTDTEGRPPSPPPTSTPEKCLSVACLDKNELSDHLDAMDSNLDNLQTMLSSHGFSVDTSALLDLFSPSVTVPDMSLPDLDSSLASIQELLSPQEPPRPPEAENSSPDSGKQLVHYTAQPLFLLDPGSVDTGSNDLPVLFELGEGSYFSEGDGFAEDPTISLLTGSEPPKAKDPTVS

`N=C(N)c1ccc(OCCCCCOc2ccc(C(=N)N)cc2)cc1`: the result in assay [1], in assay [2], in assay [4], in assay [5], in assay [9] and in assay [10] was inactive. The compound was called inactive in assay [11], in assay [12], in [13], in assay [16] and in assay [17]. The AC50 is 113 µM (active) in [3]; 65.2 µM (active) in assay [6]; 101 µM (active) in assay [7]; 57.2 µM (active) in [8]; 59 µM (active) in assay [14]; 36.6 µM (active) in assay [15]. Moreover, in assay [18], the concentration at half-maximal activity (AC50) was 87.5 µM (active).

In the case of `O=S(=O)(O)c1ccc2cc(O)ccc2c1`, the call in assay [1], in [2], in assay [3], in assay [4], in assay [5] and in [6] was inactive. The outcome in [19], in [8], in [11], in assay [12], in assay [13] and in assay [14] was inactive. Besides, the result in assay [15], in assay [16], in assay [17] and in assay [18] was inactive.

As to `C[C@]12CC[C@@H]3c4ccc(O)cc4CC[C@H]3[C@@H]1C[C@@H](O)[C@@H]2O`, the outcome in assay [1], in [2], in [3], in assay [4], in assay [5] and in assay [6] was inactive. The compound was classed as inactive in assay [8], in [9], in [10], in [11], in assay [12] and in assay [20]. Also, the compound was classed as inactive in assay [13], in assay [14], in [15], in assay [16], in assay [17] and in [18]. Moreover, the AC50 in assay [18] was 27.1 µM (active).

In the case of `CC(C)[C@@H]1CC[C@@H](C)C[C@H]1O`, the outcome in assay [1], in assay [2], in assay [3], in [4], in assay [6] and in assay [19] was inactive. Besides, the compound was classed as inactive in assay [7], in [8], in assay [9], in [10], in [11] and in assay [12]. The outcome in [20], in assay [13], in assay [14], in [15], in assay [16] and in [17] was inactive. Further, the compound was called inactive in [18].
